Laboratory results from PubChem BioAssay (NCI).
This is part of a sample that, as a whole, favours compounds with a hit. Of some 79,000 tested, about 15% had one in any assay. Values without a mark were called inactive. The source made the active and inactive calls. Rule as the data show it: active = growth inhibition above about 70%; inactive = the rest.

Experiments:
[1] = NCI Yeast Anticancer Drug Screen. Data for the rad50 strain (AID 155);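 also: 0% = growth of vehicle-only cultures of the same strain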; settings: S. cerevisiae rad50 strain growth inhibition; at 50.0 µM; stronger effect = higher value
Procedure, shortened: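 Vehicle-treated cultures provide the reference for the growth inhibition reported for compound-exposed, repair-deficient yeast.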

[2] = NCI Yeast Anticancer Drug Screen. Data for the mec2-1 strain (AID 157); settings: S. cerevisiae mec2-1 strain, at 50.0 µM, stronger effect = higher value
Procedure, shortened: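 Strain: mec2-1 (DNA repair/cell cycle alteration). Compound exposure, then growth measured; inhibition expressed relative to vehicle.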

[3] = NCI Yeast Anticancer Drug Screen. Data for the sgs1 mgt1 strain (AID 161);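 also: 0% = growth of cultures given vehicle only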; settings: S. cerevisiae sgs1 mgt1 strain, at 50.0 µM, stronger effect = higher value
Procedure, shortened: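 Mutant yeast exposed to compound; growth scored against vehicle-only wells.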

[4] = NCI Yeast Anticancer Drug Screen. Data for the cln2 rad14 strain (AID 165);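 also: 0% = growth equal to vehicle treated cultures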; settings: S. cerevisiae cln2 rad14 strain, at 50.0 µM, stronger effect = higher value
Procedure, shortened: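 Compounds are applied to the cln2 rad14 yeast strain, and growth is then compared with that of vehicle-treated cultures to give inhibition.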

[5] = NCI Yeast Anticancer Drug Screen. Data for the bub3 strain (AID 167); settings: S. cerevisiae bub3 mutant strain, at 50.0 µM, stronger effect = higher value
Procedure, shortened: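 Mutant yeast screening strain plus compound; vehicle-treated cultures serve as the 0% inhibition reference.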

[6] = NCI Yeast Anticancer Drug Screen. Data for the mlh1 rad18 strain (AID 175); settings: S. cerevisiae mlh1 rad18 strain growth inhibition; at 50.0 µM; stronger effect = higher value
Procedure, shortened: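 Read-out is yeast growth inhibition, calculated against vehicle-only controls. The compound was applied to a strain engineered with DNA damage repair alterations.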

SMILES | growth inhibition [1] | growth inhibition [2] | growth inhibition [3] | growth inhibition [4] | growth inhibition [5] | growth inhibition [6]
CCN(CC)Cc1cc(OC)c(OC)c(OC)c1 | -8.3% | -14.5% | -6.6% | -50.9% | 7% | -18.1%
COc1cccc(/C=C2\CCC(C)(CN(C)C)C2=O)c1 (stereo not drawn) | 32.9% | 9.1% | 38.9% | 29.2% | 13.2% | 29.9%
COC(=O)[C@H]1O[C@H]1c1cccc[n+]1[O-] | 10.1% | -2.4% | 3.9% | -24.6% | 9.3% | -0.9%
NC(=O)C1C(=O)NC(=O)C1=O (stereo not drawn) | -21.5% | -17.9% | -8.75% | -7.7% | -9.75% | -22.4%
O=P1(O)c2ccccc2Oc2ccccc21 | -4% | -2.2% | 7.45% | 2.9% | -0.95% | -44.5%
CCOC(=O)C(C)(C)/C=C\C(Cl)=C(Cl)Cl | 4.1% | 4.2% | 8.75% | 4.25% | 19.2% | -34.5%
CCCC(=O)Oc1cc(C)ccc1C(C)(C)C | -17.9% | -22.6% | -12.3% | -33.6% | -35.6% | -42%
Cc1ccnc(NCc2ccccn2)c1 | 6.7% | 3.85% | 17.4% | -0.15% | 1.3% | -1.5%
CC(=O)NCC1OCC2OC(C)(C)OC12 (stereo not drawn) | 3.35% | -5% | -11.7% | -73.8% | -12.1% | -8.8%
CCOc1nc(C(=O)O)cc2ccsc12 | 1.15% | -6.2% | 5.5% | -48.1% | -43.4% | 0%
NC(=O)NCC(N)C(=O)O (stereo not drawn) | -4.75% | -5.2% | -2.3% | 1.55% | 1.55% | -1.9%
CC1OC(n2ccc3ccc([N+](=O)[O-])cc32)C(O)C(O)C1O (stereo not drawn) | -5.2% | -3.85% | -32.7% | -12.2% | -27.8% | -21.4%
O=C(Cc1ccccc1)NN(Cc1ccccc1)Cc1ccccc1 | -14.8% | -0.85% | -2.95% | -10.8% | 23.9% | 0.5%
Nc1c(Br)cc(Br)c2c1CCC2 | 10.6% | 5.9% | 10.6% | 1.4% | 8.8% | 15.8%
CCOC(=O)/C(=C/n1c(=S)[nH]c2ccc([N+](=O)[O-])cc21)C(=O)c1ccccc1 | -7.55% | -44.8% | -12.9% | -1.35% | -16.7% | -4.65%
O=CC(NC(=O)OCc1ccccc1)C(O)C(O)C(O)CO (stereo not drawn) | -15.3% | 2.7% | 1.75% | -6.3% | -15.9% | -16.9%
CCOC(=O)CC(=O)C(=O)OCC | 2.05% | -4.75% | -4.8% | -25.6% | -18% | -27.2%
COC(=O)/C=C(\C)CC(O)/C=C(\C)CCC=C(C)C (stereo not drawn) | 21.1% | 49.1% | 75.1% (active) | 12.8% | 60.5% | -23.1%
COC(=O)c1ccc(C(=O)c2ccccc2)cc1 | -1.15% | 9.15% | 27.9% | 5.55% | 14.2% | 7.7%

SMILES | growth inhibition [1] | growth inhibition [2] | growth inhibition [3] | growth inhibition [4] | growth inhibition [5] | growth inhibition [6]
O=C(O)Cc1ccccc1C(=O)O | 12.9% | 2.3% | 7.7% | 13.8% | -19% | -5%
O=C(O)CC1CCCc2ccccc2C1=O (stereo not drawn) | 34.3% | 46.3% | 18.1% | 25.9% | 48.5% | 17.9%
CCCCN(CCCC)C(=O)C(O)C(=O)N(CCCC)CCCC | -5.05% | -13.8% | -4.4% | -9.6% | -13.3% | -3.8%
COC(=O)c1cccc2c1cc(Br)c1ccccc12 | 1.75% | 11.6% | 14.2% | -30.4% | 1.35% | 16.3%
O=[N+]([O-])c1ccc(/C=C/[P+](c2ccccc2)(c2ccccc2)c2ccccc2)o1 | 94.2% (active) | 97.5% (active) | 89.5% (active) | 83.5% (active) | 95.8% (active) | 93.7% (active)
CC(O)C1(O)C(O)CC(OC2c3cc4c(c(O)c3[C@@H]3C[C@@]2(C)OC32C=c3cc[nH]c3=N2)C(=O)c2cccc(O)c2C4=O)OC1C (stereo partly drawn) | 63.5% | 41.1% | 60% | 50.4% | 52% | 67.6%
O=C1CCCc2[nH]c3ccc(Cl)cc3c21 | -1.9% | 0.3% | -10.9% | -21.9% | -14.2% | 12.9%
CN1CC(=O)N(C(=O)c2ccccc2)C1=N | -6.6% | -17.2% | -6.4% | -17.9% | -2.15% | 9.55%
O=C(CC(c1ccccc1)N1CCCCC1)OC(c1ccccc1)c1ccc(Br)cc1 (stereo not drawn) | 12.9% | 4.05% | 11.6% | 7.95% | 6.4% | 2.8%
CN(C)S(=O)(=O)c1cccc2ccccc12 | 3.35% | 7.85% | -7.35% | -6.9% | 2.45% | -8.65%
S=C(NNC1=NCCN1)Nc1ccccc1 | -54% | -19.9% | -19.8% | 3.15% | -20.9% | -12.7%
CCSCCC(Nc1ncnc2nc[nH]c12)C(=O)O (stereo not drawn) | -17.8% | 8.75% | -5.65% | -17% | -4.8% | -19.4%
NC(=NC1CCCCC1)/N=C(/N)Nc1ccc(Cl)cc1 | 26.8% | 0.2% | 5% | -29.6% | 4.7% | 14.4%
Cc1noc(/N=C/c2ccccc2)c1C | -6.8% | -5.45% | -5.3% | -28.1% | 4.4% | -2.5%
CCN(CC)CCNCc1ccc(Cl)cc1 | -16.5% | -38.8% | 3.95% | 6.15% | -8.7% | -16.1%
Cc1nc2c(=O)n3c4c(cccc4c2o1)CCC3 | 14.4% | 10.4% | 21.6% | 14.5% | 14.5% | -48.4%
Cc1cc2c(cc1C)C(C)(C)c1c(nc(N)[nH]c1=O)N2C | 3.7% | -1.1% | 20.5% | -15.7% | -0.45% | 1.7%
O=S(=O)(c1ccccc1)C1(Sc2ccccc2)CC(Br)[C@@H](Br)C1 (stereo partly drawn) | 21.9% | 7.3% | 25.5% | 8% | -6.65% | -5.55%
COc1ccc(C(O)c2ccccn2)cc1 (stereo not drawn) | -13.1% | -35.9% | -24% | -34.8% | -62.7% | -18.7%
